Measurements: the supplement of paper PMC6089552
Screen size: about 3,200 compounds; about 300 (9.4%) showed activity. The sample as a whole holds a higher share of actives than the screen did.

Tested on: A673/TR/shEF
Assay: cell viability (LOESS-normalised, relative to median of negative controls) (log2 ratio); higher = more viable cells (less compound effect), active = hit call of the paper (over 3 MAD below the median)
Settings: treatment time: 72 h
Procedure, shortened: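 Viability of A673/TR/shEF Ewing sarcoma cells was determined by CellTiter-Glo luminescence. The cells, at 1,500 per well in 384-well plates, were grown with or without doxycycline from 24 h before compound addition to switch on EWS-FLI1 shRNA knockdown, then exposed for three days to library compounds at two or more concentrations or to DMSO controls. Signals were LOESS-corrected plate by plate, normalised to the negative-control median and log2-transformed.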

[1] = 0.103 µM, library screen: screen3, EWS-FLI1 expression: high (no doxycycline)
[2] = 0.103 µM, library screen: screen3, EWS-FLI1 expression: low (doxycycline-induced shRNA knockdown)
[3] = 0.308 µM, library screen: screen3, EWS-FLI1 expression: high (no doxycycline)
[4] = 0.308 µM, library screen: screen3, EWS-FLI1 expression: low (doxycycline-induced shRNA knockdown)
[5] = 0.926 µM, library screen: screen3, EWS-FLI1 expression: high (no doxycycline)
[6] = 0.926 µM, library screen: screen3, EWS-FLI1 expression: low (doxycycline-induced shRNA knockdown)
[7] = 2.8 µM, library screen: screen3, EWS-FLI1 expression: high (no doxycycline)
[8] = 2.8 µM, library screen: screen3, EWS-FLI1 expression: low (doxycycline-induced shRNA knockdown)
[9] = 8.3 µM, library screen: screen3, EWS-FLI1 expression: high (no doxycycline)
[10] = 8.3 µM, library screen: screen3, EWS-FLI1 expression: low (doxycycline-induced shRNA knockdown)
[11] = 25 µM, library screen: screen3, EWS-FLI1 expression: high (no doxycycline)
[12] = 25 µM, library screen: screen3, EWS-FLI1 expression: low (doxycycline-induced shRNA knockdown)
[13] = 0.25 µM, library screen: screen1, EWS-FLI1 expression: high (no doxycycline)
[14] = 0.25 µM, library screen: screen1, EWS-FLI1 expression: low (doxycycline-induced shRNA knockdown)
[15] = 0.25 µM, library screen: screen2, EWS-FLI1 expression: high (no doxycycline)
[16] = 0.25 µM, library screen: screen2, EWS-FLI1 expression: low (doxycycline-induced shRNA knockdown)
[17] = 2.5 µM, library screen: screen1, EWS-FLI1 expression: high (no doxycycline)
[18] = 2.5 µM, library screen: screen1, EWS-FLI1 expression: low (doxycycline-induced shRNA knockdown)
[19] = 2.5 µM, library screen: screen2, EWS-FLI1 expression: high (no doxycycline)
[20] = 2.5 µM, library screen: screen2, EWS-FLI1 expression: low (doxycycline-induced shRNA knockdown)

Measured: cell viability (log2)

Nc1ccn([C@@H]2O[C@H](CO)[C@@H](O)C2(F)F)c(=O)n1
active: [1] -1.19 | [2] -0.155 | [3] -1.43 | [4] -0.392 | [5] -1.81 | [6] -0.473 | [7] -1.98 | [8] -0.588 | [9] -2.08 | [10] -0.562 | [11] -2.16 | [12] -0.572

NC(=O)c1ncn([C@@H]2O[C@H](CO)[C@@H](O)[C@H]2O)c1O
inactive: [13] 0.115 | [14] 0.116 | [15] 0.21 | [16] 0.141 | [17] 0.0737 | [18] 0.176 | [19] 0.0545 | [20] 0.0404

Nc1ncn([C@H]2C[C@H](O)[C@@H](CO)O2)c(=O)n1
inactive: [1] -0.0304 | [2] 0.0527 | [3] -0.025 | [4] 0.0562 | [5] -0.0731 | [6] 0.022 | [7] -0.0569 | [8] 0.0493 | [9] -0.0462 | [10] 0.058 | [11] -0.117 | [12] 0.0388

CC(=O)Oc1ccc2c(c1)CCC1C2CCC2(C)C(=O)CCC12 (stereo not drawn)
inactive: [13] 0.0434 | [14] -0.0193 | [17] 0.146 | [18] 0.0428

N.N.N.N.N.O.[Ru+2]
inactive: [15] 0.216 | [16] 0.0909 | [19] 0.256 | [20] 0.0639

CCC/C=C/C=C/C1CC(O)C(O)C(=O)C1C=O (stereo not drawn)
inactive: [13] -0.0508 | [14] 0.0579 | [17] 0.0447 | [18] 0.105

C=C1CC[C@@H]2[C@H](CC2(C)C)C(=O)CC[C@@H]1O
inactive: [13] 0.0475 | [14] 0.00133 | [17] 0.0814 | [18] 0.0623

C=C1C(C)(C)[C@@]2(Cl)C(Cl)[C@]1(Cl)C(Cl)(Cl)C2(Cl)Cl (stereo partly drawn)
inactive: [13] 0.0218 | [14] 0.106 | [17] 0.0433 | [18] 0.0358

COc1ccccc1CN1CCN(Cc2ccc(OC)c(OC)c2OC)CC1
inactive: [13] 0.0684 | [14] 0.104 | [17] 0.0567 | [18] 0.0723

CC[C@H]1OC(=O)[C@H](C)[C@@H](O[C@H]2C[C@@](C)(OC)[C@@H](O)[C@H](C)O2)[C@H](C)[C@@H](O[C@@H]2O[C@H](C)C[C@H](N(C)C)[C@H]2O)[C@](C)(O)C[C@@H](C)/C(=N/OCOCCOC)[C@H](C)[C@@H](O)[C@]1(C)O
inactive: [13] 0.13 | [14] 0.107 | [17] 0.122 | [18] 0.103

C/C=C/CC(C)C(O)C1C(=O)NC(CC)C(=O)N(C)CC(=O)N(C)C(CC(C)C)C(=O)NC(C(C)C)C(=O)N(C)C(CC(C)C)C(=O)NC(C)C(=O)NC(C)C(=O)N(C)C(CC(C)C)C(=O)N(C)C(CC(C)C)C(=O)N(C)C(C(C)C)C(=O)N1C (stereo not drawn)
inactive: [13] 0.0736 | [14] 0.0415 | [15] 0.25 | [16] 0.127 | [17] 0.0328 | [18] 0.00672 | [19] 0.11 | [20] 0.104

CC(C)(O)[C@@H]1CC[C@](C)([C@H]2[C@@H](O)C[C@@]3(C)[C@@H]4C[C@H](O[C@@H]5O[C@H](CO)[C@@H](O)[C@H](O)[C@H]5O)[C@H]5C(C)(C)[C@@H](O[C@@H]6OC[C@@H](O)[C@H](O)[C@H]6O)CC[C@@]56C[C@@]46CC[C@]23C)O1
inactive: [1] 0.0688 | [2] 0.0886 | [3] 0.0588 | [4] 0.038 | [5] 0.056 | [6] 0.105 | [7] 0.044 | [8] -0.00938 | [9] 0.0806 | [10] 0.0911 | [11] 0.0188 | [12] 0.0301

CC(=O)O[C@H]1CC[C@@]2(C)[C@@H](CC[C@@H]3[C@@H]2CC[C@]2(C)[C@@H]4[C@H](C[C@@H]32)O[C@]2(CC[C@@H](C)CO2)[C@H]4C)C1
inactive: [13] 0.0876 | [14] 0.0708 | [17] 0.176 | [18] 0.151

CC1=C(Cl)C(O)=CC(=O)C12Oc1cc(O)c(Cl)c(C)c1C2=O (stereo not drawn)
inactive: [13] 0.0863 | [14] 0.0945 | [17] 0.127 | [18] 0.13

CSCC[C@H](NC=O)C(=O)N[C@@H](Cc1ccccc1)C(=O)O
inactive: [13] 0.0894 | [14] 0.169 | [17] 0.0791 | [18] 0.113

C/C=C(/C)C(=O)O[C@@H]1c2c(ccc3ccc(=O)oc23)OC(C)(C)[C@@H]1OC(C)=O
inactive: [13] -0.0115 | [14] 0.00938 | [17] 0.181 | [18] 0.0803

C[C@@H]1O[C@@H](O[C@H]2[C@H](O[C@H]3CC[C@@]4(C)[C@@H](CC[C@]5(C)[C@@H]4CC=C4[C@@H]6CC(C)(C)CC[C@]6(C(=O)O)CC[C@]45C)[C@]3(C)CO)OC[C@H](O)[C@@H]2O)[C@H](O)[C@H](O)[C@H]1O
inactive: [13] 0.0421 | [14] 0.11 | [17] 0.089 | [18] 0.0617

CC(=O)N1CCN(c2nc(-c3ccccc3)c3cc(Br)ccc3n2)CC1
inactive: [13] 0.0769 | [14] 0.0692 | [17] 0.115 | [18] 0.105

COc1ccccc1/C=C/c1nc(O)c([N+](=O)[O-])c(=O)[nH]1
inactive: [13] 0.123 | [14] 0.138 | [17] 0.0902 | [18] 0.00102
